Screening results (PubChem)
CD11b adhes inh – blocks human CD11b/CD18 adhesion to fibrinogen; P05107+P11215; K562 CD11b/CD18 adhesion to fibrinogen, ATPlite luminescence; Mn2+ added to activate the integrin; inhibition, % at 10 µM; hit rate 0.54% among 93,000; AID 1497;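 active = primary inhibition of 50% or more at 10 µM, then 40% or more on retest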
CYP2C9 inh – inhibitors of human CYP2C9 | CYP2C9 Supersomes, luciferin-H conversion, luminescence | inhibition, % at 5 µM | hit rate 20% among 96,000 | P11712;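 active = blocking of liver enzyme CYP2C9 beyond about 50% at 5 µM, limit read from the data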
Mac1 fbg enh – increases human CD11b/CD18 adhesion to fibrinogen | P05107+P11215 | K562 CD11b/CD18 adhesion to fibrinogen, ATPlite luminescence | activation, % at 10 µM | hit rate 0.07% among 93,000 | AID 1499;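 active = 10 µM primary screen giving 50% or more activity, confirmed by 40% or more on retest at that dose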
CYP2C9 activ – CYP2C9 (human) activation. P11712. recombinant CYP2C9, luciferin-H conversion, luminescence; active compounds read high; factor 1 = untreated enzyme, 0 = blocked. activation factor at 5 µM. hit rate 1.4% among 96,000. AID 1024;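 active = activation factor of 2 or more for CYP2C9 at a 5 µM dose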
CYP2C19 inhib – human CYP2C19 inhibition. CYP2C19 Supersomes, luciferin-H EGE luminescence, 30 min. inhibition, % at 5 µM. hit rate 21% among 96,000. AID 778;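 active = CYP2C19 inhibition above a set limit at 5 µM in the primary screen, cut at about 50% in these data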
Target sequence (P33261 whole entry, looked up): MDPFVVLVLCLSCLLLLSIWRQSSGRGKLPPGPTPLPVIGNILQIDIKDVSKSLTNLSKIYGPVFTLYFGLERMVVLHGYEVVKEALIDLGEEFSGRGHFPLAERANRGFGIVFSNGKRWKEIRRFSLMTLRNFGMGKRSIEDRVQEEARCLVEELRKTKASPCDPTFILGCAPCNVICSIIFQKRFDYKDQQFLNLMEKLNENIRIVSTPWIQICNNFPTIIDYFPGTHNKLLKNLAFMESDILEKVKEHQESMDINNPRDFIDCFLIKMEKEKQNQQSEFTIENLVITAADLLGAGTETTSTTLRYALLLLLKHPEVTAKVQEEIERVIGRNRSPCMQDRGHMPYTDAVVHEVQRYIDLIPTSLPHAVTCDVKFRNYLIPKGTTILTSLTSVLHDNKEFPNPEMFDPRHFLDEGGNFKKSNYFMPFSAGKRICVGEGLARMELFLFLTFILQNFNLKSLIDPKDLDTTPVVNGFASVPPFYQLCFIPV
CYP2C19 act – activators of human cytochrome P450 2C19 | P33261 | recombinant CYP2C19, luciferin-H EGE luminescence; active compounds read high; 0 = fully inhibited enzyme, 1 = untreated enzyme | activation factor at 5 µM | 96,000 tested, under 10 active | AID 1025;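 active = activation factor of at least 2 at 5 µM in the primary screen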
Large screens that a line does not name were inactive. A selection: hits, their analogues and other compounds. The true share with any hit is near 28%.

CCOC(=O)c1c(N)sc(C(=O)Nc2ccc3c(c2)OCO3)c1C	CYP2C9 inh 84.4, CYP2C19 inhib 97.6
CCC(CC)NC(=O)Cc1ccccc1[N+](=O)[O-]	none
O=C(CN1CCc2ccccc2C1)Nc1ccc(Br)cc1	CYP2C19 inhib 89.6
Cc1c(Cl)cccc1NC(=O)c1cc(C2CC2)on1	CYP2C19 inhib 84
COc1ccc(CCNC(=O)COC(=O)Cc2ccc(OC)cc2)cc1	none (no result: CYP2C9 inh, CYP2C9 activ, CYP2C19 inhib, CYP2C19 act)
CN1CCN(C(=O)CCC(=O)c2ccc(F)cc2)CC1	none
COc1cccc(NC(=O)CCCn2c(=O)[nH]c3ccccc3c2=O)c1	CYP2C9 inh 72.2
Cc1ccc(S(=O)(=O)C2C(=O)N(C)C3(C)CC2c2ccccc2O3)cc1 (configuration not stated)	none (no result: CYP2C9 inh, CYP2C9 activ, CYP2C19 inhib, CYP2C19 act)
CCCCOc1ccc(Cl)cc1CSc1n[nH]c(C)n1	CYP2C9 inh 64, CYP2C19 inhib 85 (no result: CD11b adhes inh, Mac1 fbg enh)
Cc1ccc(CNC(=O)C2CCCN(S(=O)(=O)c3c(C)noc3C)C2)cc1 (configuration not stated)	none
CCn1c(SCC(=O)Nc2ccc3c(c2)oc2ccccc23)nnc1-c1ccc(N)cc1	CYP2C9 inh 78
COc1cc(-c2nnc3sc(C4CCCCC4)nn23)cc(OC)c1OC	CYP2C9 inh 77, CYP2C19 inhib 75
CCOc1ncccc1C(=O)OCC(=O)Nc1c(C)cccc1C	CYP2C19 inhib 52.4
Cc1ccc(C(=O)ON=C2CCN(S(=O)(=O)c3ccccc3)CC2)cc1	none (no result: CD11b adhes inh, Mac1 fbg enh)
CCOc1ncccc1C(=O)OCC(=O)c1cccs1	none
Cc1nc(SCc2nc3ccccc3[nH]2)c2oc3ccccc3c2n1	CYP2C9 inh 91 (no result: CD11b adhes inh, Mac1 fbg enh)
COc1ccc(NC(=O)c2c(NC(=O)CNCc3ccco3)sc3c2CCC3)c(OC)c1	CYP2C9 inh 97, CYP2C19 inhib 77
CCC(C)OC(=O)C1=C(C)NC(=O)CC1c1ccccc1OC (configuration not stated)	none
COc1cc2c(cc1OC)C(C)N(C(=O)C1COc3ccccc3O1)CC2 (configuration not stated)	CYP2C9 inh 57, CYP2C19 inhib 80
COc1ccc(CCNC(=O)CNS(=O)(=O)c2cccs2)cc1OC	CYP2C19 inhib 64
CN(CC(=O)O/N=C(\N)c1ccccn1)S(=O)(=O)c1cc(Cl)ccc1Cl	none
COc1cc(OC)c(-c2nn3c(C4CCCCC4)nnc3s2)cc1OC	CYP2C9 inh 85, CYP2C19 inhib 84 (no result: CD11b adhes inh, Mac1 fbg enh)
CC(=O)[C@@H]1[C@@H]2C(=O)N(C3CCCCC3)C(=O)[C@@H]2C2c3ccccc3C=CN21 (some centres not stated)	none
CNC(=O)c1sc(N2N=C3/C(=C/c4ccccc4)CCCC3C2c2ccccc2)nc1C (configuration not stated)	none
COc1ccc(-c2nc(-c3ccncc3)no2)cc1OC	CYP2C9 inh 60, CYP2C19 inhib 88
Cc1ccc(S(=O)(=O)c2cnc(-c3ccccc3)nc2Oc2ccccc2)cc1	none
O=C(O)CN1CCOCCOCCN(CC(=O)O)CCOCCOCC1	none
COc1ccccc1N1CCN(CC(=O)Nc2ccc(C)c(F)c2)CC1	none
O=C1CN(C(=O)CCCc2c[nH]c3ccccc23)c2ccccc2N1	CYP2C19 inhib 50
O=C(COc1ccccc1)N1CCN(C(=O)Cc2ccccc2)CC1	none
O=C(CSCc1cnn(-c2ccccc2)c1-n1cccc1)N1CCN(Cc2ccccc2)CC1	CYP2C9 inh 96.5, CYP2C19 inhib 89.0
COc1ccc(NC(=O)/C(=C\c2ccc(OS(=O)(=O)c3ccc(C)cc3)cc2)NC(=O)c2ccccc2)cc1	none (no result: CD11b adhes inh, Mac1 fbg enh)
O=C(Cc1c[nH]c2ccccc12)OCC(=O)c1ccccc1	CYP2C9 activ 2.2 (no result: CD11b adhes inh, Mac1 fbg enh)
O=C(O)CN1CCNCC1	none
CN(CC(=O)Nn1cnnc1)S(=O)(=O)c1ccccc1	CYP2C19 inhib 73
O=C(Cn1nc(-c2ccccc2)ccc1=O)NCc1ccc2c(c1)OCO2	none
Cc1ccccc1CSc1nnc(C)n1N	none
CCC1CCC(C(=O)NC(C(=O)Nc2ccc3c(c2)OCCO3)C(C)C)CC1 (configuration not stated)	none
N#Cc1ccccc1OCC(=O)Nc1c(C(=O)C2CC2)oc2ccccc12	none (no result: CD11b adhes inh, Mac1 fbg enh)
O=C(CCC1CCCCC1)Nc1c2c(nn1-c1ccc(F)cc1)CS(=O)C2 (configuration not stated)	CYP2C19 inhib 97.5
CC(C)NC(=O)COC(=O)c1ccc(Oc2ccccc2)cc1	none
CC1CCCN(C(C(=O)Nc2ccc3c(c2)OCO3)c2ccccc2)C1 (configuration not stated)	CYP2C9 inh 82, CYP2C19 inhib 80
COc1ccccc1N1CCN(CC(=O)c2c(C)n(C)c3ccccc23)CC1	CYP2C19 inhib 54
O=C(O)CCC(=O)c1c[nH]c2ccccc12	none (no result: CD11b adhes inh, Mac1 fbg enh)
Brc1ccc(-c2nc(-c3ccccc3)no2)o1	none
O=C(c1ccccc1)c1cn[nH]c1-c1ccccc1O	none
O=C(Nn1cnnc1)C1Cc2ccccc2CN1S(=O)(=O)c1ccc(F)cc1 (configuration not stated)	none (no result: CD11b adhes inh, Mac1 fbg enh)
C=CCn1c(SCc2nc3ccccc3[nH]2)nnc1-c1ccc(OC)cc1	CYP2C19 inhib 81.2
CCCn1c(NCc2ccc3c(c2)OCO3)nc2ccccc21	CYP2C19 inhib 59.1
O=C(NC1CCS(=O)(=O)C1)C12CC3CC(CC(C3)C1)C2 (configuration not stated)	none
Cc1cccc(CN(C)CCc2ccccn2)c1	none
CC(C)[C@H](NC(=O)NCc1cccs1)C(=O)O	none
CC(=O)N(C)c1ccc(NC(=S)Nc2ccccc2)cc1	none
O=C(NNC(=O)c1ccccc1Br)c1ccc(Cl)c(Cl)c1	CYP2C9 activ 2.2 (no result: CD11b adhes inh, Mac1 fbg enh)
CCOC(=O)CNC(=O)c1cn(CC)c(=O)c2cc(OC)c(OC)cc12	none
CCCCC(C(=O)NC(C)(C)C)N(Cc1ccco1)C(=O)c1snc(C(N)=O)c1N (configuration not stated)	CYP2C9 inh 70, CYP2C19 inhib 58
Cc1cc(C)c2c(CC(=O)Nc3nccs3)coc2c1	none
CCCC(=O)Nc1cccn(Cc2ccccc2Br)c1=O	CYP2C19 inhib 92.4
O=C1c2ccccc2C(=O)N1c1ccc(S(=O)(=O)N2CCN(c3ccccc3)CC2)cc1	none
O=C(OCC(=O)N1c2ccccc2Sc2ccccc21)C1CC(=O)N(Cc2ccco2)C1 (configuration not stated)	CYP2C9 inh 89, CYP2C19 inhib 70
O=C1CCCCCN1CSc1nc2ccccc2s1	none
